For 38 molecules, growth results are on record in PubChem BioAssay (NCI).

This is part of a sample that, as a whole, favours compounds with a hit. Of some 83,000 tested, about 20% had one in any assay.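 Testing used 96-well plates and a 48-hour single-concentration exposure. Example: -40 means 40% of the starting cells died.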 The source made the active and inactive calls. Rule for the calls: active = growth percent below 10; inactive = the rest.

In the experiment the test system is HOP-62 NSCLC. As to the kind of experiment: NCI-60 one-dose screen, 48 h (100 = growth as untreated, 0 = no growth, -100 = all killed). The conditions noted are these: 10 µM unless noted.
Regarding `COc1cc2ncnc(Nc3ccc(S(=O)(=O)Nc4nccs4)cc3)c2cc1OCCCN1CCOCC1`, the growth is 93.3% (inactive).

Turning to `Fc1ccc(-c2cnc3nonc3n2)c(F)c1`, the growth was 93.7% (inactive).

`COCc1nc(NS(=O)(=O)c2ccc(N)cc2)nc(C)c1Br`: the growth is 91% (inactive).

For the molecule `COc1ncnc2[nH]cc(CN3CCN(c4ccc(F)cc4)CC3)c12`, the growth is 107% (inactive).

Take `CC(C)N(C(=S)SSC(=S)N(C(C)C)C(C)C)C(C)C`: the growth was 104% (inactive).

As for `COc1cc2c(=O)n(CCCN(C)C)c3c4cc[nH]c4ncc3c2cc1OC`, the growth is 11.8% (inactive).

For `CCCCCCCCN(CCCCCCCC)C(=O)CCl`, the growth is 113% (inactive).

For `COc1cc(/C=N/NC(=O)Cn2c(-c3ccc(C)o3)nc3ccccc32)ccc1OCc1ccccc1`, the growth was 89.8% (inactive).

With `CCN(CC)c1ccc(/C=N/NC(=O)C[N+](C)(C)C)cc1`, the growth was 99.2% (inactive).

As to `c1cc2c(cc1-c1cnc3nonc3n1)OCO2`, the growth was 83.5% (inactive).

Turning to `CC(C)[C@@]12C[C@@H](OC(=O)C3CO3)[C@@](C)(O1)[C@@H]1CC[C@@H](C)[C@H]1[C@@H]2OC(=O)/C=C/c1ccccc1` (stereo partly drawn), the growth is 76.6% (inactive).

Consider `ClC1(Cl)C2CCCCCCC21` (stereo not drawn), for which the growth was 108% (inactive).

For the molecule `CCCCOc1nc2ccccc2cc1/C=C/c1cc(/C=C/c2cc3ccccc3nc2OCCCC)n(-c2ccccc2)n1`, the growth is 91.2% (inactive).

As for `S=C(S)Oc1cccc2cccnc12`, the growth is 110% (inactive).

For the molecule `Cc1cc(-c2ccc(N=Nc3c(S(=O)(=O)O)cc4cc(S(=O)(=O)O)cc(O)c4c3O)c(C)c2)ccc1N=Nc1c(S(=O)(=O)O)cc2cc(S(=O)(=O)O)cc(O)c2c1O`, the growth was 82.7% (inactive).

In the case of `O=C(NCCN1CCCCC1)n1cc(-c2ccncc2)c(-c2ccc(Cl)c(O)c2)n1`, the growth is 79% (inactive).

`N/C(=N\OC(=O)c1ccccc1)C(Cc1ccccc1)C(=O)NOC(=O)c1ccccc1` (stereo not drawn): the growth was 1.55% (active).

For `Nc1ncnc2c1N=C(c1ccc3c(c1)OCO3)CC(c1ccc(Cl)cc1)N2` (stereo not drawn), the growth was 44.1% (inactive).

Regarding `COc1ccc(C(=O)OC2C(OC3C(O)COC(O[C@H]4C[C@H]5[C@@H]6CC=C7C[C@@H](O)CC[C@]7(C)[C@H]6CC[C@]5(C)[C@H]4[C@H](C)C(=O)CCC(C)C)C3OC(C)=O)OCC(O)C2O)cc1` (stereo partly drawn), the growth was -32.2% (active).

For `O=C(Nc1ccncc1)C(=O)c1cn(S(=O)(=O)c2cccc(Cl)c2F)c2ccccc12`, the growth is 89.6% (inactive).

For the molecule `OC(CCCCCCCCC(O)CN1CCc2ccccc2C1)CN1CCc2ccccc2C1` (stereo not drawn), the growth is 103% (inactive).

As to `CCCNCCC(C)=O`, the growth is 106% (inactive).

As for `CC1OC(n2c3ccccc3c3c4c(c5c6ccccc6[nH]c5c32)C(=O)N(CCN2CCOCC2)C4=O)CC(O)C1O` (stereo not drawn), the growth is -5.89% (active).

`COc1ccc(-c2nc(SCCC(C)C)nc(Nc3ccc(C(=O)O)cc3)c2C#N)cc1`: the growth was 95.7% (inactive).

With `CCOC(=O)C1C(=O)C=C(c2cc(OC)c(OC)c(OC)c2)CC1c1sc(N(C)Cc2ccccc2)nc1Cl` (stereo not drawn), the growth was 78.3% (inactive).

Turning to `C#Cc1cccc(Nc2nc3cc([N+](=O)[O-])ccc3nc2Nc2ccc(O)cc2)c1`, the growth is 21.4% (inactive).

For `O=C(Nc1cccc(-n2ccc3c(NC(=O)c4ccccc4)nccc32)c1)c1ccc(N2CCOCC2)c(C(F)(F)F)c1`, the growth is 7.08% (active).

On to `Cc1ccc(NC(=O)c2sc3nc4c(cc3c2N)C(=O)CCC4)cc1Cl`, for which the growth is 110% (inactive).

For the molecule `COc1ccc(-c2cc(C(=O)Nc3ccc(C)cc3)nc3[nH]c(=O)sc23)cc1`, the growth was 84.7% (inactive).

Regarding `COc1cc(/C=C/c2cc(/C=C/c3ccc(O)c(OC)c3)n(C(=O)Nc3ccc(F)c(Cl)c3)n2)ccc1O`, the growth was -7.78% (active).

With `COc1cc2c(c(OC)c1O)C(=O)C(OC)C(c1ccc(O)c(O)c1)O2` (stereo not drawn), the growth is 42.3% (inactive).

On to `CCOC(OCC)c1cnc2nc(NC(C)=O)[nH]c(=O)c2n1`, for which the growth is 120% (inactive).

For the molecule `S=C(Cc1ccccc1)N1CCN(c2ccccc2Cl)CC1`, the growth was 105% (inactive).

For `CCCCOc1nc2ccc(C)cc2cc1/C=C/C(=O)/C=C(O)/C=C/c1cc2cc(C)ccc2nc1OCCCC`, the growth was 87.3% (inactive).

With `COc1ccccc1CNCCCN1C(=O)c2ccc3c4c(ccc(c24)C1=O)C(=O)N(CCCCNCCCN)C3=O`, the growth was 40.1% (inactive).

Regarding `OC(COCc1ccccc1)COCc1ccccc1`, the growth was 106% (inactive).

Take `CC(C)CC1NC(=O)C(CC(C)C)N(CO)C1=O` (stereo not drawn): the growth was 107% (inactive).

In the case of `OCCN(CCO)c1ccc2ccccc2c1`, the growth is 90.6% (inactive).
